Among the test systems are NCI-H23 lung; NCI-H226 lung; NCI-H322M lung; HOP-62 NSCLC; NCI-H460 lung; NCI-H522 lung; A549/ATCC NSCLC; 786-0 renal; COLO 205 colon; DU-145 prostate.
Test in all cases: NCI-60 one-dose screen, 48 h (100 = growth as untreated, 0 = no growth, -100 = all killed)
Conditions in all cases: 10 µM

Compounds without any hit were thinned out: in the full panel of roughly 83,000, 20% have a hit.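 48-hour exposure, single concentration, 96-well plates; percent growth endpoint where 0 means no net growth. Active: below 10.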 Unmarked numbers belong to inactive results. Activity calls are given as the source filed them.

With `CCCCCCCCCCCCCCCC(=O)OC1[C@@H](OC(=O)CCCCCCCCCCCCCCC)[C@@H](C(=O)N[C@@H](CCCCN)C(=O)OC)O[C@H]1n1cnc2c(=O)[nH]c(NC(=O)C(C)C)nc21` (stereo not given in full), the growth is 97.8% in the assay on NCI-H23 lung; 102% in the assay with NCI-H226 lung; 89.6% with NCI-H322M lung; 104% with HOP-62 NSCLC; 101% in the assay with NCI-H460 lung; 84.4% in the assay with NCI-H522 lung. For the same compound, the growth in the assay with A549/ATCC NSCLC was 99.8%; with 786-0 renal, 98.1%; in the assay on COLO 205 colon, 101%; in the assay on DU-145 prostate it was 107%.
In the case of `O=C(Nc1ccncc1)C(=O)c1cn(S(=O)(=O)c2cc(Cl)cc(Cl)c2)c2ccccc12`, the growth with NCI-H23 lung was 70.3%; in the assay with NCI-H226 lung it was 74.2%; in the assay on NCI-H322M lung, 99.6%; in the assay on HOP-62 NSCLC, 71.7%; with NCI-H460 lung, 87.3%; with NCI-H522 lung, 40.2%. Moreover, the growth was 85.3% in the assay with A549/ATCC NSCLC, 72.5% in the assay with 786-0 renal, 104% in the assay with COLO 205 colon and 66.5% in the assay on DU-145 prostate.
As to `CCN(CC)CCOc1nc2ccc(OC)cc2c2c1-c1ccc(OC)cc1C2=O`, the growth is -30.5% (active) in the assay on NCI-H23 lung; 16.5% with NCI-H226 lung; -13.2% (active) in the assay on NCI-H322M lung; 6.96% (active) in the assay on HOP-62 NSCLC; -75.4% (active) in the assay on NCI-H460 lung; -89.2% (active) with NCI-H522 lung. Further, the growth in the assay on A549/ATCC NSCLC was -67.2% (active); in the assay with 786-0 renal, 26%; with COLO 205 colon it was 15.3%; in the assay with DU-145 prostate it was -70.3% (active).
Regarding `O=C(Nc1cccc(-n2cc(-c3ccncc3)c(-c3ccc(O)c(Cl)c3)n2)c1)c1ccc(N2CCOCC2)c(C(F)(F)F)c1`, the growth is 42.2% in the assay with NCI-H23 lung; 85.8% with NCI-H226 lung; 44.5% with NCI-H322M lung; 41.5% with HOP-62 NSCLC; 11.6% in the assay on NCI-H460 lung; 35.6% in the assay with NCI-H522 lung. Also, the growth in the assay on A549/ATCC NSCLC was 22.9%; in the assay on 786-0 renal, 8.9% (active); in the assay with COLO 205 colon it was 51.2%; in the assay with DU-145 prostate, 62.7%.
For `O=C(C[n+]1ccccc1)c1ccc2ccccc2c1`, the growth is 88.1% with NCI-H23 lung; 96.4% in the assay with NCI-H226 lung; 95.2% in the assay on NCI-H322M lung; 89.1% with HOP-62 NSCLC; 104% in the assay on NCI-H460 lung; 103% in the assay on NCI-H522 lung. Moreover, the growth in the assay on A549/ATCC NSCLC is 96.7%; in the assay on 786-0 renal it was 87.6%; with COLO 205 colon it was 102%; in the assay with DU-145 prostate it was 87.9%.
As for `CSc1nc(=O)n(Cc2ccc(F)cc2)c(=O)n1Cc1ccc(C)cc1`, the growth with NCI-H23 lung was 101%; with NCI-H226 lung, 101%; in the assay on NCI-H322M lung, 112%; with HOP-62 NSCLC, 101%; with NCI-H460 lung, 105%; in the assay with NCI-H522 lung, 110%. Further, the growth with A549/ATCC NSCLC was 88.5%; in the assay on 786-0 renal, 100%; with COLO 205 colon it was 94.6%; in the assay with DU-145 prostate it was 107%.
Consider `CC[C@H](C)C(=O)O[C@H]1CCC=C2C=C[C@H](C)C(CCC3C[C@@H](O)CC(=O)O3)[C@H]21` (stereo not given in full), for which the growth in the assay on NCI-H23 lung was 64.4%; in the assay on NCI-H226 lung, 76.8%; in the assay on NCI-H322M lung, 44.6%; in the assay on HOP-62 NSCLC, 87%; in the assay with NCI-H460 lung, 92.9%; in the assay with NCI-H522 lung, 23%. Also, the growth in the assay on A549/ATCC NSCLC is 97.2%; with 786-0 renal, 84.8%; in the assay on COLO 205 colon, 89%; with DU-145 prostate, 110%.
With `CN(C)c1ccc(/C=C/C=N/NC(=O)c2cc(O)c(O)c(O)c2)cc1`, the growth in the assay with NCI-H23 lung was 99.6%; in the assay with NCI-H226 lung, 101%; in the assay with NCI-H322M lung, 93.7%; in the assay with HOP-62 NSCLC it was 103%; with NCI-H460 lung, 107%; in the assay with NCI-H522 lung it was -31.8% (active). Also, the growth in the assay on A549/ATCC NSCLC was 98%; in the assay on 786-0 renal it was 103%; in the assay on COLO 205 colon, 94.1%; with DU-145 prostate, 109%.
As to `COc1ccc(-c2nn(-c3cccc(NC(=O)Nc4ccccc4)c3)cc2-c2ccncc2)cc1Cl`, the growth is 42.6% with NCI-H23 lung; 70.6% with NCI-H226 lung; 39.5% with NCI-H322M lung; 46% in the assay with HOP-62 NSCLC; 4.93% (active) in the assay on NCI-H460 lung; 5.77% (active) in the assay on NCI-H522 lung. The growth with A549/ATCC NSCLC was -4.41% (active); in the assay on 786-0 renal, 42.2%; in the assay with COLO 205 colon it was -50.6% (active); in the assay with DU-145 prostate, 50.1%.
On to `COc1cc(-c2nc(-c3nnc(-c4ccccc4Cl)o3)c3ccccn23)cc(OC)c1OC`, for which the growth in the assay with NCI-H23 lung is 91.1%; in the assay with NCI-H226 lung it was 84%; in the assay with NCI-H322M lung, 88.3%; with HOP-62 NSCLC it was 87.2%; in the assay on NCI-H460 lung, 95.4%; in the assay on NCI-H522 lung it was 78.4%. Also, the growth was 72% in the assay with A549/ATCC NSCLC, 105% in the assay with 786-0 renal, 85.4% in the assay on COLO 205 colon and 98.5% in the assay with DU-145 prostate.
For `Cc1ccc(C(=O)N2C/C(=C/c3ccccc3)C(=O)/C(=C/c3ccccc3)C2)cc1`, the growth in the assay on NCI-H23 lung is 78.6%; in the assay with NCI-H226 lung, 71.2%; with NCI-H322M lung it was 80.5%; with HOP-62 NSCLC, 76.9%; with NCI-H460 lung it was 90%; with NCI-H522 lung, 69%. In addition, the growth is 84% in the assay with A549/ATCC NSCLC, 53.6% in the assay with 786-0 renal, 76.7% with COLO 205 colon and 58.3% with DU-145 prostate.
In the case of `CN(Cc1ccccc1)Cc1ccc([N+](=O)[O-])cc1I`, the growth with NCI-H23 lung is 107%; in the assay with NCI-H226 lung, 94.5%; in the assay with NCI-H322M lung, 92.9%; with HOP-62 NSCLC, 101%; with NCI-H460 lung, 97.3%; in the assay on NCI-H522 lung, 86.7%. The growth was 93.6% in the assay on A549/ATCC NSCLC, 97.8% with 786-0 renal, 104% with COLO 205 colon and 95.6% in the assay on DU-145 prostate.
With `CCOCC(=O)C(C#N)c1ccc(Cl)c(Cl)c1` (stereo not given), the growth in the assay on NCI-H23 lung was 106%; in the assay on NCI-H226 lung, 88.8%; in the assay with NCI-H322M lung it was 102%; in the assay with HOP-62 NSCLC, 90.9%; with NCI-H460 lung, 107%; with NCI-H522 lung, 94.4%. Also, the growth in the assay with A549/ATCC NSCLC is 101%; in the assay with 786-0 renal it was 101%; in the assay on COLO 205 colon, 115%; in the assay on DU-145 prostate it was 113%.

These data come from PubChem BioAssay (NCI).
